# Screening data deposited in PubChem by National Center for Advancing Translational Sciences (NCATS).
# Only a selection was taken, and hits are over-represented in it overall.
# KDM4E inh – JMJD2E (human) inhibition; AID 2147; JMJD2E catalytic domain, FDH-coupled NADH fluorescence (FDH is formaldehyde dehydrogenase); actives 1.6% (n = 230,000); Potency, µM (top dose mostly 57.1 µM), inactives show at the top dose activity change, negative = inhibition, actives largely listed as inhibitors; B2RXH2; active = well fitted inhibition curve with a large enough effect, not every such curve was filed as active; inconclusive = small, poorly fitted or top-dose-only effect, or another doubt; inactive = no such curve, though single readings can be large or run the other way;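 also: potency is read from the fitted curve at half-maximal effect; 0% = wells with enzyme and -100% = buffer wells without enzyme; nearly all actives have a fitted effect of over 50% in size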
# GALK inh – inhibitors of human galactokinase. P51570. Purified GALK, Kinase-Glo residual ATP luminescence. Potency, µM (titrated, usually from 57.5 µM), for inactives: at the highest dose activity change, negative = inhibition, hits mostly inhibitors. actives 0.007% (n = 270,000). AID 1868; also: potency is read from the fitted curve at half-maximal effect
# Target sequence (P51570 whole entry, looked up): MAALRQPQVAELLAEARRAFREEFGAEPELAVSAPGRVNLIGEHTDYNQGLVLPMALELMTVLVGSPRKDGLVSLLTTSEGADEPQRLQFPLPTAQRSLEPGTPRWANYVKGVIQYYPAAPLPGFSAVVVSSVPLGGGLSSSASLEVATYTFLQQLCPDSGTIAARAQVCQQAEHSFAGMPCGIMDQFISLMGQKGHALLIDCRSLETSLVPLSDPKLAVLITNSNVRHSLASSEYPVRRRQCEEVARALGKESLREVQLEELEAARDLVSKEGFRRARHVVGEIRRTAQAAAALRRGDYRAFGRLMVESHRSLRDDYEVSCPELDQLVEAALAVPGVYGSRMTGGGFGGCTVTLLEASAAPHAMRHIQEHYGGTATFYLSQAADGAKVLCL
#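 GALK at 5 nM final was combined with compound, 35 uM ATP and 100 uM galactose in HEPES pH8.0 with MgCl2 and DTT. The reaction ran one hour at room temperature before luminescent ATP detection.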
# Eya2 phos inh – Eya2 (human) phosphatase inhibition; O00167; AID 488837; recombinant Eya2, OMFP fluorescence dephosphorylation (OMFP is methylfluorescein phosphate); Potency, µM (top dose mostly 76.9 µM), inactives show at the highest dose activity, negative = inhibition, hits mostly inhibitors; actives 0.006% (n = 330,000); also: potency is read from the fitted curve at half-maximal effect
#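 Eya2 protein (added as 0.2 uM solution) was preincubated with compound for 10 min at ambient temperature in 50 mM HEPES pH 7.5, 50 mM NaCl, 5 uM MgCl2, 0.05% BSA, 1 mM DTT. OMFP (added at 50 uM) then reacted 10 min; fluorescence read at 485/525 nm.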
# Anesthetic bind – candidate novel general anesthetic via apoferritin binding | apoferritin/1-aminoanthracene competitive binding, fluorescence | Potency, µM (series often up to 77.5 µM), for the others: at the highest dose activity change, negative = displacement, usual class: inhibitors | actives 0.074% (n = 350,000); also: potency is read from the fitted curve at half-maximal effect; nearly all actives have a fitted effect of over 20% in size
# Target sequence (P02791 2-175 limits assumed): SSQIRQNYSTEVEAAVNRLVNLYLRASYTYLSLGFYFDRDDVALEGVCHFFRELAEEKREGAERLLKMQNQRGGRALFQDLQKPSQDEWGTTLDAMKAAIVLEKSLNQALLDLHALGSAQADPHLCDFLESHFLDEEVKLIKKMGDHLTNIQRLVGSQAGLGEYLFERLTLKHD
#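 10 uM apoferritin + 50% sat. 1-AMA, PBS; cpd 10 min RT; Ex380/Em535 endpoint; normalized to free probe vs complex; 4-param Hill fit; propofol titration as pos. ctrl.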
# Six1-Eya2 blk – Six1/Eya2 interaction inhibition; AID 651725; actives 0.56% (n = 360,000); activity change, % (concentration not given with the values); Q15475+O00167; AlphaScreen GST-Six1/His-Eya2 binding, biochemical; hits give low values; in the data active = activity change below about -65%; inconclusive = mostly about -30% to -63%
#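 GST-Six1 + His-Eya2 (5X stock: 250/500 nM); Tris pH 8.0, 300 mM NaCl, 0.05% BSA, 0.02% Tween 20; GSH donor/Ni acceptor beads; 1 h 37 °C dark; AlphaScreen readout.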
# CtBP-E1A blk – inhibitors of CtBP/E1A interaction; AlphaScreen GST-E1A/His-CtBP binding, 1536-well; hits give low values; activity change, % (no concentration beside the values); actives 0.49% (n = 340,000); in the data active = activity change below about -65%; inconclusive = mostly about -30% to -63%
#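 Homogeneous bead-based format: GST-tagged E1A captured on glutathione donor beads, His-tagged CtBP on nickel acceptor beads; compounds precede bead addition by 2 h at 37 °C.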
# * = called active by the depositor; ? = inconclusive; · = not tested or not shown; ! = not confirmed by another sample; [ ] = remark or other dose. Unless noted, calls follow the shape of the dose curve; as a rule, active = well fitted curve in the direction sought with a large enough effect; inconclusive = small, poorly fitted or top-dose-only effect, or another doubt; inactive = no such curve, though single readings can be large; an effect the other way counts as inactive or inconclusive. Unless noted, % is scaled to controls: 0 for no effect and ±100 for the full control effect.
SMILES,KDM4E inh,GALK inh,Eya2 phos inh,Anesthetic bind,Six1-Eya2 blk,CtBP-E1A blk
Cc1cc(NS(=O)(=O)c2ccc(NC(=O)c3cnc(Cl)c(Cl)c3)cc2)nc(C)n1,·,·,-9%,·,-91*,·
O=C(N/N=C/C(Cl)=C\c1ccccc1)c1ccco1,-6%,3%,5%,2%,-14,-77*
CNc1ccccc1C(=O)OCC(C)=O,?,·,8%,30%[15.3 µM],2,1
CC(CC(=O)O)Nc1ccccc1O (stereo not given),20µM*,-3%,0%,-6%,-4,-9
C=CCN(c1ccccc1)S(=O)(=O)c1cccc(C(=O)Nc2ccncc2)c1,·,·,-8%,·,4,3
CCCCNC(=O)Cn1nc(Cc2ccncc2)c2ccccc2c1=O,·,-1%,-6%,-13%,7,·
CCOC(=O)c1cnn(-c2ccc(C(=O)Nc3cccc(C(C)=O)c3)cc2)c1N,·,·,·,-7%,·,·
O=C(NCC1CCCO1)C(=O)N/N=C/c1ccc(O)c(Cl)c1 (stereo not given),5%,1%,-21%,-6%,3,1
CCN(CC)c1ccc(/C=N/Nc2ccc(C)cc2)c(O)c1,?,1%,2%,-6%,?,?
O=C(O)COc1ccccc1C(Nc1ccccn1)c1cc(Cl)c2cccnc2c1O (stereo not given),?,1%,11%,-8%,?,-85*
COc1cc(OC)nc(NC(=O)NS(=O)(=O)c2ccccc2Cl)n1,8%,2%,10%,-3%,-1,-1
O=[N+]([O-])c1ccc(C[n+]2cccc3ccc4cccnc4c32)cc1,-4%,8%,3%,-8%,-90*,-89*
CC(=NNC(=S)N1CCCCCC1)c1cccc2cccnc12,·,·,·,·,?,-90*
COc1ccc(CC(=O)NNC(=O)c2ccccn2)cc1,·,-4%,8%,-3%,?,-74*
Cc1c(CC(=O)NCC(=O)O)c(=O)oc2cc3occ(-c4ccccc4)c3cc12,·,2%,-6%,4%,?,1
Nc1cccc2c(=O)[nH]ccc12,·,·,·,4%,·,·
CCC(=O)NC(c1cccs1)c1ccc2cccnc2c1O (stereo not given),25µM*,1%,-2%,-1%,-93*,·
Cc1nc(C)c(-c2csc(Nc3ccc(O)c(C(=O)O)c3)n2)s1,·,-11%,9%,-4%,-71*,-28
Oc1c(Cl)cc(Cl)cc1C=Nc1ccc(N2CCOCC2)cc1,·,·,-11%,6%,1,3
Cc1ccc(C(=O)Sc2cccccc2=O)cc1,·,·,4%,7%,-77*,-89*
O=C(N/N=C/C(Cl)=C/c1ccc([N+](=O)[O-])cc1)C(=O)Nc1ccc(C(=O)O)cc1,-9%,-2%,11%,0%,-19,-98*
NC(=S)Nc1cccc2cccnc12,-4%,1%,-7%,-10%,4,0
NC(c1csc(Nc2cc(NCCCO)ncn2)n1)c1ccccc1Cl (stereo not given),·,·,·,·,-89*,-89*
COC(=O)c1ccc(=O)c2nc3/c(=C/O)c(O)cc(=O)c3[nH]c12,8.9µM*,·,2%,-13%,-89*,-94*
CCc1ccc(CNc2ncnc3onc(-c4ccc(Cl)cc4)c23)cc1,·,·,·,-1%,·,·
SMILES,KDM4E inh,GALK inh,Eya2 phos inh,Anesthetic bind,Six1-Eya2 blk,CtBP-E1A blk
CCC(=O)NC(c1ccc(OC)c(OC)c1)c1cc(Cl)c2cccnc2c1O (stereo not given),6%,6%,2%,-12%,-82*,-85*
CN=c1scc(-c2ccc([N+](=O)[O-])cc2)n1/N=C/c1ccco1,14%,-1%,-9%,-8%,-10,-10
CC(C)(C)OC(=O)NCCCC1=CC2=CC(=O)C(C)(OC(=O)c3cnc4ccccc4n3)C(=O)C2=CO1 (stereo not given),-26%,·,·,·,·,·
Cc1cc(-c2csc(NC(=O)c3cccc(S(=O)(=O)N(C)C)c3)n2)c(C)n1-c1ccccc1,13µM*,2%,6%,-13%,-4,-1
Cc1nc(NCCc2ccc(O)cc2)c2nnn(Cc3ccccc3)c2n1,·,-3%,-22%,16µM*,-17,-28
CN1CCN(c2nc3c(S(=O)(=O)c4ccccc4)nnn3c3ccsc23)CC1,·,·,·,4%,·,·
CCCCC(=O)NC(c1ccc(OC)c(OC)c1)c1c(O)ccc2ccccc12 (stereo not given),-2%,-1%,-15%,-5%,-6,-13
Cc1ccc(C2=NN(CC(=O)NCCc3ccccc3)C(=O)CC2)cc1,·,·,·,2.5µM*,·,·
COc1ccc(C(=O)/C=C/Nc2ccc(S(=O)(=O)Nc3nc(C)cc(C)n3)cc2)cc1OC,?,0%,-3%,39%,?,13
Oc1ccc(Cl)cc1N=Cc1sc2ccccc2c1Cl,?,-2%,-7%,?,1,3
CC(C)CC1NC(=O)C(CCCN)NC(=O)C(C(C)C)NC(=O)C2CCCN2C(=O)C(Cc2ccccc2)NC(=O)C(CC(C)C)NC(=O)C(CCCN)NC(=O)C(C(C)C)NC(=O)C2CCCN2C(=O)C(Cc2ccccc2)NC1=O (stereo not given),25µM*,·,·,6%,·,·
NC(=O)c1cc(N2C(=O)C=CC2=O)ccc1Cl,-5%,2%,-22%,-12%,-9,4
CCCC[C@H](NC(=O)[C@H](CC(C)C)NC(=O)CNC(=O)[C@@H](NC(=O)[C@H](Cc1ccccc1)NC(=O)[C@H](CO)NC(=O)[C@@H](N)CC(=O)O)C(C)C)C(N)=O,·,·,·,4%,·,·
N#C/C(=C\c1ccc(-c2ccc(Cl)c(C(=O)O)c2)o1)c1nc2ccccc2[nH]1,·,·,7%,-1%,·,·
C#CCCCO/N=C1/C[C@@H](O)[C@@H](O)[C@@H]2[C@@H]3C(=O)N(C4CCCCC4)C(=O)[C@H]3CC[C@H]12,·,·,·,0%[15.3 µM],·,·
CN(C)c1ccc(N/C=C/C(=O)c2ccccc2)cc1,?,11%,-21%,5%,-30,?
O=C(Nc1ccccc1F)c1cnccn1,-5%,2%,-4%,5%,0,-12
C=NCc1cc2c(OC[C@@H](O)CNC(C)(C)C)cccc2[nH]1,·,·,·,1%,·,·
COc1ccc(N2CCN(C(CNC(=O)C(=O)NCc3ccc(C)cc3)c3cccnc3)CC2)cc1 (stereo not given),·,·,·,-14%,·,·
CCOC(=O)c1ccc(NC(=O)CC2Sc3ncnn3C2=O)cc1 (stereo not given),1.8µM*,-2%,1%,-12%,-1,-1
